# Compound activity deposited in PubChem BioAssay by National Center for Advancing Translational Sciences (NCATS).
# HepG2 tox: counter-screen for TGF-b inhibitors: cytotoxicity in HepG2 cells. HepG2 CAGA-GFP viability, ATP luminescence, 18 h. 0.76% of 410,000 active. Potency, µM (doses to about 46.1 µM), without a hit: top-dose activity change, negative = cytotoxicity, most hits filed as cytotoxic. AID 588856
#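 CellTiter-Glo luminescence gave cytotoxicity after 18 hours at 37 degrees C. The cells were HepG2 CAGA-GFP in 1% FBS DMEM, stimulated with 500 pg/mL TGF-beta after compound addition. %Activity was normalised to no-cell wells (complete cell-killing) and DMSO (no toxicity), and curves were fitted and classified.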
# S2 tox: viability counter-screen for ATXN expression inhibitors; AID 651635; S2 cells (HEK-293 line with an ATXN2-luciferase reporter) viability, CellTiter-Fluor protease fluorescence, 24 h; Potency, µM (doses to about 56.7 µM), hits mostly cytotoxic; 0.49% of 400,000 active; also: nearly all actives have a fitted effect of over 40% in size
# TGFb SMAD3 inh: TGF-b pathway inhibition; Potency, µM (highest dose often 46.1 µM), inactives show top-dose activity, negative = inhibition, actives largely listed as inhibitors; HepG2 CAGA-GFP TGF-b/SMAD3 reporter, GFP fluorescence, 18 h; TGF-beta stimulated, 500 pg/mL final; 1.2% of 410,000 active; also: % is scaled to controls: 0 for no effect and ±100 for the full control effect; nearly all actives have a fitted effect of over 65% in size
#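 Using HEPG2 CAGA-GFP reporter cells at 1000 cells/well, we pinned test compounds, stimulated with recombinant TGF-beta (500 pg/mL final) and measured total well GFP after 18 h.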
# Nrf2 block: inhibitors of Nrf2 signaling; A549 ARE-Fluc reporter, luciferase luminescence, 18-24 h; Potency, µM (doses to about 46 µM), for inactives: at the highest dose activity change, negative = inhibition, actives largely listed as inhibitors; 2.1% of 360,000 active; also: % is scaled to controls: 0 for no effect and ±100 for the full control effect; nearly all actives have a fitted effect of over 60% in size
#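 Two sequential reads on A549 ARE_Fluc cells exposed to compound for 18-24 h: a CellTiter-Fluor fluorescence read for viability, then a luciferase luminescence read for Nrf2/ARE activity.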
# A549 tox: kills or reduces viability of A549 cells in Nrf2 counter-screen; A549 ARE-Fluc cells, CellTiter-Fluor viability, 18-24 h; Potency, µM (titrated, usually from 46 µM), inactives show top-dose activity change, negative = cytotoxicity, usual class: inhibitors; 0.16% of 390,000 active; also: % is scaled to controls: 0 for no effect and ±100 for the full control effect
#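 A549 ARE-Fluc cells in 5% FBS OPTI-MEM, 5000 cells/well, rested 2 h then exposed to compounds in concentration-response for 18-24 h at 37 °C. Viability by CellTiter-Fluor fluorescence (Ex 405/Em 525) after 30 min; luciferase luminescence (BugLite, 15 min, RT) read afterwards.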
# ATXN2 expr inh: ATXN2 expression inhibition; HEK-293 ATXN2-luciferase reporter, luminescence, 24 h; Potency, µM (highest dose often 57 µM), without a hit: at the top dose activity change, negative = inhibition, actives largely listed as inhibitors; 0.72% of 360,000 active; AID 1745845; also: % is scaled to controls: 0 for no effect and ±100 for the full control effect; nearly all actives have a fitted effect of over 55% in size
#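 qHTS (up to 57 uM final) was run with 24 h compound exposure of reporter cells at 37 °C. Each well was multiplexed: SteadyGlo luminescence measured ATXN2-luciferase expression after a fluorogenic Gly-Phe-AFC viability readout (25 uM final).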
# An asterisk follows results filed as active; i = inactive; ? = inconclusive; . = no result given. Rows were chosen to be rich in hits. Some 3.8% of all compounds tested hit in one or more screens of this group. Calls follow the shape of the dose curve; as a rule, active = well fitted curve in the direction sought with a large enough effect; inconclusive = small, poorly fitted or top-dose-only effect, or another doubt; inactive = no such curve, though single readings can be large; an effect the other way counts as inactive or inconclusive. Potency is read from the fitted curve at half-maximal effect.
SMILES,HepG2 tox,S2 tox,TGFb SMAD3 inh,Nrf2 block,A549 tox,ATXN2 expr inh
CCOC(=O)c1[nH]cnc1N=Nc1c(O)ccc2ccccc12,3.6%,10µM*,0.0%,?,?,11.2µM*
CSCCC(NC(=O)c1ccccc1Br)C(=O)NCC(c1ccco1)N1CCCCC1 (stereo unspecified),-7.6%,i,1.8%,-2.2%,7.2%,9.8%
O=[N+]([O-])c1ccc(N2CCN(C(=S)Nc3ccc(F)cc3)CC2)cc1,3.3%,i,-25.3%,?,-16.8%,-18.8%
Cc1ccc(C)c(NC(=O)Cn2cnc3c(oc4ccccc43)c2=O)c1,3.3%,i,17.4%,10.3%,1.2%,-35.5%
COc1cc(C(=O)Nn2cnnc2)ccc1OC(F)F,-0.2%,i,6.5%,-7.9%,0.1%,0.8%
COc1cccc(-c2nc(CS(=O)(=O)CC(=O)NCCc3ccc(Cl)cc3)c(C)o2)c1,-41.0%,.,11.2µM*,?,?,.
Cc1sc(NC(=O)c2ccc(OCC(C)C)cc2)c(C(N)=O)c1-c1ccc(Cl)cc1Cl,-4.2%,?,-20.9%,18.4µM*,-9.4%,-14.3%
Cc1nnsc1NC(=O)OCc1ccc(C(C)(C)C)cc1,-24.5%,i,?,10.3µM*,-14.4%,0.0%
CC1CCN(Cc2c(C(=O)N/N=C/c3cc(Br)ccc3O)nnn2-c2nonc2N)CC1,-48.3%,?,?,?,-10.4%,?
COc1cccc(C(C)(O)c2nc(-c3cccc(C#N)c3)cs2)c1 (stereo unspecified),-6.7%,i,-16.7%,.,.,13.6%
C[n+]1ccc(/C=C/c2ccc(C=S)cc2)c2ccccc21,-38.6%,.,0.7%,.,.,.
O=C(c1ccc(Cl)c(S(=O)(=O)N2CCCC2)c1)N1CCN(c2ccccc2)CC1,-17.6%,i,-27.3%,14.6µM*,-15.0%,-11.6%
CC(C)(C)CC(=O)Nc1nnc(C(F)(F)F)s1,-16.8%,i,-1.0%,?,-7.1%,1.1%
COc1ccc(-c2nc(C)c(CCNS(=O)(=O)c3cc(Cl)ccc3Cl)s2)cc1,-6.2%,?,?,.,-11.1%,?
CC(NC(=O)Nc1nnc(C(F)(F)F)s1)(C(F)(F)F)C(F)(F)F,-43.4%,?,?,5.17µM*,16.4µM*,?
Cc1c(Nc2cc(Cl)c3nonc3c2[N+](=O)[O-])c(=O)n(-c2ccccc2)n1C,-84.0%,28.2µM*,?,?,?,?
CCn1c(SCC(=O)NC(=O)c2ccccc2OC)nc2ccccc21,0.8%,i,0.0%,-1.4%,0.3%,8.3%
CCCCCCCCCCCCCCCC[n+]1cccc2ccccc21,11.2µM*,17.8µM*,6.31µM*,25.9µM*,-17.5%,?
CN(C)CCCN(C(=O)c1ccco1)c1nc2ccc(Cl)cc2s1,-32.0%,.,?,-1.9%,2.9%,?
CN(C)C1=NCCN1CCc1cccc(F)c1,13.0%,i,17.0%,1.2%,-2.3%,4.3%
Cc1ccc(OCCN2C(=O)C(=O)c3cc(C)ccc32)cc1,-2.0%,?,6.5%,-10.5%,0.7%,-2.7%
CCOC(=O)N1CCc2c(sc3c2c(=O)n(CCc2ccccc2)c(=O)n3Cc2ccc(F)cc2)C1,-13.2%,.,-10.8%,-13.3%,6.4%,.
CC(C)CNS(=O)(=O)c1ccc(CCC(=O)NC2CCCC2)cc1,1.4%,i,0.9%,17.0%,-1.7%,-22.0%
O=C(COc1ccccc1/C=C1\SC(=S)NC1=O)Nc1ccc(F)cc1,-31.4%,?,?,23.1µM*,?,?
N#C/C(=N\Nc1ccc(F)cc1)C(=O)C1CC1,-5.8%,i,-19.9%,-9.6%,-3.0%,?
SMILES,HepG2 tox,S2 tox,TGFb SMAD3 inh,Nrf2 block,A549 tox,ATXN2 expr inh
OCCN(CCO)CC(O)COc1ccc(C23CC4CC(CC(C4)C2)C3)cc1 (stereo unspecified),-87.9%,i,17.8µM*,?,-11.8%,?
O=C(CCl)NCCCN(C(=O)C(Cl)Cl)c1ccc([N+](=O)[O-])cc1,12.6µM*,31.6µM*,?,?,?,.
COc1ccc(S(=O)(=O)Nc2cc3c(cc2NCc2ccccc2)n(C)c(=O)n3C)cc1,-13.2%,i,45.0%,-8.6%,-3.6%,45.4%
C#CC(C)(CC)OC(=O)c1ccccc1C(=O)O (stereo unspecified),.,i,.,.,.,7.2%
COc1ccccc1NS(=O)(=O)c1cc(NC(=O)c2ccncc2)ccc1N1CCCC1,-0.8%,i,?,20.6µM*,-16.3%,-2.8%
CC(C)Cn1c(N)c(C(=O)COC(=O)C2Cc3ccccc3CN2S(C)(=O)=O)c(=O)n(C)c1=O (stereo unspecified),-28.7%,i,?,20.6µM*,-10.3%,-12.3%
Cc1ccc(S(=O)(=O)Nc2ccc3c(c2)n(C)c(=O)n3C)cc1,-19.7%,i,0.0%,?,3.8%,0.0%
CCC(=O)N1CCc2cc(S(=O)(=O)NCCC(=O)NC3CCCCCC3)ccc21,-3.1%,i,-1.2%,-16.2%,-3.4%,-5.2%
COCC(C)n1c(C)cc(C(=O)COC(=O)c2cccn2C)c1C (stereo unspecified),-5.0%,i,-11.6%,?,6.7%,17.8µM*
O=C(Nc1ccc(N2CCOCC2)c(S(=O)(=O)Nc2ccccc2Cl)c1)c1ccccc1,-22.7%,i,-18.1%,16.4µM*,-7.8%,-23.6%
CCCCc1ccc(NC2=NCC(=O)N2CCc2ccccc2)cc1,-13.1%,i,?,?,-11.1%,-19.1%
Cc1cccc(C(=O)N2CCCC(Nc3ccc(F)c(F)c3)C2)n1 (stereo unspecified),7.08µM*,i,-14.2%,16.0%,3.3%,-0.5%
Clc1ccccc1N1CCN(Cc2c[nH]c3ccccc23)CC1,-49.0%,i,15.8µM*,?,-25.4%,-22.9%
CCCN1CNc2c(c(=O)[nH]c(=S)n2CCc2ccccc2Cl)C1,.,.,.,18.3%,-0.2%,.
CC1(C)C(N(O)C(=O)Nc2ccc(Cl)cc2)N(c2ccc(Cl)cc2)C(=O)N1CC(=O)NN=CC=Cc1ccc([N+](=O)[O-])o1 (stereo unspecified),.,.,.,.,.,34.3µM*
COc1ccc(OC)c(CNS(=O)(=O)c2ccc3[nH]c4c(c3c2)CCCCC4)c1,-19.2%,?,?,16.4µM*,-10.7%,?
O=C(CN1CCCCC1)NC(=O)NC1CCCC1,-0.9%,i,10.4%,?,-2.8%,9.4%
Cc1ccc(Nc2cc(C)nc3nncn23)c(C)c1,-15.6%,i,?,4.6%,0.3%,5.9%
O=[N+]([O-])c1ccc(O)c(/C=N/Nc2ccccn2)c1,-83.2%,i,?,?,14.6µM*,2.82µM*
